Source: PubChem BioAssay (EPA / NIEHS)
Records with an inconclusive call do not appear. Active and inactive are the calls of the source. The calls were made as follows, unless noted: active = hit-call score of the fitted dose curve at least 0.9, where 1 is the maximum; inconclusive = response in the unintended direction; inactive = score below 0.9.

How the values were obtained:
[1] = target: Androgen receptor (Homo sapiens) (UniProt P10275); test: ATG_AR_TRANS: Attagene TRANS-FACTORIAL HepG2 Assay for human Androgen Receptor (AR) (AID 2282973); details: HepG2 Attagene TRANS-FACTORIAL AR reporter transcription
How it was run: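 Chimeric nuclear receptor–Gal4 activity was assessed in human HepG2 hepatocytes after 24 h chemical dosing. Induced reporter mRNA was detected via labelled RT-PCR fragments on capillary electrophoresis, and gain of signal was analysed against DMSO.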

[2] = target: human Phosphatase and Tensin Homolog (PTEN), PTEN (gene 5728) (UniProt P60484); test: NVS_ENZ_hPTEN: NovaScreen (NVS) Enzymatic Assay for human Phosphatase and Tensin Homolog (PTEN) (AID 2283203)
How it was run: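 Cell-free recombinant human PTEN with fluorescent substrate; product separated by electrophoretic mobility shift and read by fluorescence 1 h after dosing. Primary screen in duplicate at 25 uM, actives followed in concentration series versus DMSO.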

[3] = target: Norway rat Vesicular Monoamine Transporter (VMAT2), neurotransmitter transporter, Slc18a2 (gene 25549) (UniProt Q01827); test: NVS_TR_rVMAT2: NovaScreen (NVS) Transporter Assay for Norway rat Vesicular Monoamine Transporter (VMAT2), neurotransmitter transporter (AID 2283376);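 also: actives lower the bound radioligand signal below the DMSO level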
How it was run: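 Radioligand displacement binding on rat forebrain tissue preparation, filter-based scintillation read-out 1 hour after dosing. Primary screen in duplicate at 25 uM, then concentration series for actives; loss of signal versus DMSO.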

[4] = target: human Protein Tyrosine Phosphatase Receptor Type C (PTPRC), PTPRC (gene 5788) (UniProt P08575); test: NVS_ENZ_hPTPRC: NovaScreen (NVS) Enzymatic Assay for human Protein Tyrosine Phosphatase Receptor Type C (PTPRC) (AID 2283212)
How it was run: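 Yeast-extracted human PTPRC used in a cell-free colorimetric enzyme activity read-out, 1 h after dosing. Primary screen in duplicate at 25 uM; actives rerun in concentration-response up to 50 uM, DMSO as baseline.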

[5] = tested on: rat Monoamine Oxidase, MAO-A, Central (MAOAC), gene 29253; test: NVS_ENZ_rMAOAC: NovaScreen (NVS) Enzymatic Assay for rat Monoamine Oxidase, MAO-A, Central (MAOAC) (AID 2283243);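 also: potency refers to inhibition seen as signal drop below DMSO baseline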
How it was run: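 Inhibition of rat brain-derived MAO-A was read by scintillation counting after 1.5 h exposure. Compounds screened first at 25 uM in duplicate, then in dose series if active.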

[6] = target: rat Corticotropin Releasing Factor Receptor (CRF), Crhr1 (gene 58959) (UniProt P35353); test: NVS_GPCR_rCRF: NovaScreen (NVS) G Protein-Coupled Receptor Assay for rat Corticotropin Releasing Factor Receptor (CRF) (AID 2283300)
How it was run: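 Rat cortical membranes used as receptor source in a radioligand competitive displacement binding assay; scintillation read 2 h after dosing. Primary screen run in duplicate at 25 uM; loss of signal versus DMSO baseline indicates binding.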

[7] = Tanguay_ZF_120hpf_MUSC: Oregon State University Tanguay Lab 120 Hour Post-fertilization zebrafish Assay for Muscle Malformation (AID 2284401; active = hit-call score of the fitted dose curve at least 0.9, where 1 is the maximum; inactive = score below 0.9)
How it was run: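 Dechorionated Tropical 5D wild-type zebrafish embryos exposed statically from 6 to 120 hpf at 28C, one per well, in 0.64% DMSO. Muscle malformation scored present/absent by brightfield microscopy at 120 hpf, fitted against DMSO.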

[8] = target: human Raf-1 Proto-Oncogene, serine/threonine Kinase (RAF1), RAF1 (gene 5894) (UniProt P04049); test: NVS_ENZ_hRAF1: NovaScreen (NVS) Enzymatic Assay for human Raf-1 Proto-Oncogene, serine/threonine Kinase (RAF1) (AID 2283216)
How it was run: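 Cell-free recombinant kinase with specific fluorescent substrate, product separated by electrophoretic mobility shift; read 1 h after dosing. Primary screen at 25 uM in duplicate; hits then run in concentration-response up to 50 uM, fitted as loss of signal versus DMSO.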

[9] = target: rat Monoamine Oxidase, MAO-B, Peripheral (MAOBP), Maob (gene 25750) (UniProt P19643); test: NVS_ENZ_rMAOBP: NovaScreen (NVS) Enzymatic Assay for rat Monoamine Oxidase, MAO-B, Peripheral (MAOBP) (AID 2283242)
[10] = target: rat Monoamine Oxidase, MAO-B, Central (MAOBC), Maob (gene 25750) (UniProt P19643); test: NVS_ENZ_rMAOBC: NovaScreen (NVS) Enzymatic Assay for rat Monoamine Oxidase, MAO-B, Central (MAOBC) (AID 2283238)
How it was run: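 MAO-B activity in rat brain tissue preparation, cell-free, measured radiometrically by scintillation counting 1.17 h after dosing. Screened in duplicate at 25 uM; actives then in concentration-response up to 50 uM. Loss of signal versus DMSO scored.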

[11] = target: human Neonicotinoid receptor (NNR), CHRNA2 (gene 1135) (UniProt Q15822); test: NVS_LGIC_hNNR_NBungSens: NovaScreen (NVS) Ligand-Gated Ion Channel Assay for human Neonicotinoid receptor (NNR) (AID 2283313)
How it was run: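 Radioligand displacement on human neuroblastoma membranes, 2 h, filter-based scintillation counting. Primary screen in duplicate at 25 uM; chemicals passing threshold (e.g. 30% inhibition) run singleton concentration-response to 50 uM; loss of binding fitted versus DMSO.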

[12] = target: rat Oxytocin Receptor (OXT), Oxtr (gene 25342) (UniProt P70536); test: NVS_GPCR_rOXT: NovaScreen (NVS) G Protein-Coupled Receptor Assay for rat Oxytocin Receptor (OXT) (AID 2283330)
How it was run: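 Radioligand displacement on rat uterine membranes, 1 h incubation, filter-based scintillation counting. Chemicals were screened in duplicate at 25 uM, and those passing threshold were retested in concentration-response up to 50 uM. Loss of binding was fitted versus DMSO.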

[13] = target: rat Acetylcholinesterase (AChE), Ache (gene 83817) (UniProt P37136); test: NVS_ENZ_rAChE: NovaScreen (NVS) Enzymatic Assay for rat Acetylcholinesterase (AChE) (AID 2283233)
How it was run: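 Rat brain membrane acetylcholinesterase activity measured colorimetrically 0.33 h after compound addition, loss of signal relative to DMSO. Primary screen in duplicate at 25 uM; actives re-run as concentration-response with 50 uM top concentration.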

[14] = read-out: xenobiotic metabolism (CYP2C9), CYP2C9 (gene 1559); test: CLD_CYP2C9_6hr: CellzDirect (CLD) Gene Expression Assay for xenobiotic metabolism (CYP2C9) at 6 hours (AID 2283664)
How it was run: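 Primary human hepatocytes dosed daily with test chemicals at multiple concentrations; harvested at 6 h. CYP2C9 mRNA induction measured by qNPA chemiluminescence. Gain of signal fitted against 0.2% DMSO vehicle; cytotoxicity annotated from phase-contrast morphology.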

[15] = ATG_M_32_XSP2: Attagene TRANS-FACTORIAL Multi-Species (XSP2) HepG2 Assay for M19 Transcription Factor (Internal Marker) (AID 2283826)
How it was run: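 An internal background marker among multiplexed transfected reporters in HepG2 liver cells was measured 24 h after dosing. Androgen receptor stimulation came from 3 nM 6-alpha-fluorotestosterone and 1.5 nM norgestrel.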

[16] = tested on: rat Monoamine Oxidase, MAO-A, Peripheral (MAOAP), gene 29253; test: NVS_ENZ_rMAOAP: NovaScreen (NVS) Enzymatic Assay for rat Monoamine Oxidase, MAO-A, Peripheral (MAOAP) (AID 2283237)
How it was run: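 Rat liver mitochondrial membranes served as the MAO-A source, with enzyme activity measured by radiometric scintillation counting 1.17 hours after dosing. Loss of signal was fitted against DMSO; primary screen used 25 uM in duplicate, follow-up used concentration series.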

[17] = target: bovine Gamma-Aminobutyric Acid Type A Receptor BDZ, alpha 1 site (GABARa1), GABRA1 (gene 780973) (UniProt P08219); test: NVS_LGIC_bGABARa1: NovaScreen (NVS) Ligand-Gated Ion Channel Assay for bovine Gamma-Aminobutyric Acid Type A Receptor BDZ, alpha 1 site (GABARa1) (AID 2283321)
How it was run: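 Radioligand competition binding on bovine cortical membranes, 0.75 h, filter-based scintillation counting. Primary single concentration 25 uM in duplicate; actives rerun in concentration-response to 50 uM max. Loss of signal fitted versus DMSO.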

[18] = target: Voltage-dependent N-type calcium channel subunit alpha-1B (Rattus norvegicus) (UniProt Q02294); test: NVS_IC_rCaChN: NovaScreen (NVS) Ion Channel Assay for rat Calcium Channel, Type N (CaChN) (AID 2283317)

Chain of rat Monoamine Oxidase, MAO-B, Peripheral (MAOBP), Maob (gene 25750) (P19643 whole entry, looked up): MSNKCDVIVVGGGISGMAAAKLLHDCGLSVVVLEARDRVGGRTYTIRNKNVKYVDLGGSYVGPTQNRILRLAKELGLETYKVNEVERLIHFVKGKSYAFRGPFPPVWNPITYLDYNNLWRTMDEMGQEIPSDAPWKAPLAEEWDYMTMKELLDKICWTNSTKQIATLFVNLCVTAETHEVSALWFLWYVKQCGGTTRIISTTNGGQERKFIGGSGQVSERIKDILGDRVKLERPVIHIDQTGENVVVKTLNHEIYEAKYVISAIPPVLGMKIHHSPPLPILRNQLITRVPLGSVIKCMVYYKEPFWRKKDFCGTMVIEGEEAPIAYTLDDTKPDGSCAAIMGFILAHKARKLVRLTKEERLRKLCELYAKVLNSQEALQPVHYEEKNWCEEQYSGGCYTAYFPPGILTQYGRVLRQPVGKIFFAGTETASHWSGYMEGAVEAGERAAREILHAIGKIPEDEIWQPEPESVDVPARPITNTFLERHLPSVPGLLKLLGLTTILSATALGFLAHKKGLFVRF
Chain of rat Monoamine Oxidase, MAO-B, Central (MAOBC), Maob (gene 25750) (P19643 whole entry, looked up): as above
Chain of Androgen receptor (Homo sapiens) (P10275 whole entry, looked up, the tested form may be a part): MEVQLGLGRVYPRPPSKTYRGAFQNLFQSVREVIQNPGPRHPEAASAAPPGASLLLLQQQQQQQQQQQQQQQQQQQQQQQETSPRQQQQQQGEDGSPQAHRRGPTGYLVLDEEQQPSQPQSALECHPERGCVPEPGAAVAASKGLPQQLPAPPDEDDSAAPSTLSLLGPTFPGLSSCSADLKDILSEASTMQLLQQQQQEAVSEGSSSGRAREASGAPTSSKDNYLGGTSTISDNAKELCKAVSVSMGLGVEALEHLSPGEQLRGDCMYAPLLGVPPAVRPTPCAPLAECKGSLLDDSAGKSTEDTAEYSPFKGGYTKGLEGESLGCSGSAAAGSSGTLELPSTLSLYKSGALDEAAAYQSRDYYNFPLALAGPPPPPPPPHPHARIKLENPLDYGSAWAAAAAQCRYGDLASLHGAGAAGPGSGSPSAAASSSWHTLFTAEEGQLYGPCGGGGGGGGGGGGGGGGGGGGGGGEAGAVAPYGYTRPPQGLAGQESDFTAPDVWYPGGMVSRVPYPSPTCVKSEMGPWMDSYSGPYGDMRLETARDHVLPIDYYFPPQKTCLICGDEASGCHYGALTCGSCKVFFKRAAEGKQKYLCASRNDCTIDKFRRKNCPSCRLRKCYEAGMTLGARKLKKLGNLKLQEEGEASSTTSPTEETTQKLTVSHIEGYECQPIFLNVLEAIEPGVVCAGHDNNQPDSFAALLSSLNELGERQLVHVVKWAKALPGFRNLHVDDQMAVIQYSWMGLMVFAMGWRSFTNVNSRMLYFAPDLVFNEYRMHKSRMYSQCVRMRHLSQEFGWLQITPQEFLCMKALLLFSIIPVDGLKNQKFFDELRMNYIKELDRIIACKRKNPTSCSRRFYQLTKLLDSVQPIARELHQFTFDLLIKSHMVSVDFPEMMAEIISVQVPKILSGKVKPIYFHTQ
Chain of human Protein Tyrosine Phosphatase Receptor Type C (PTPRC), PTPRC (gene 5788) (P08575 whole entry, looked up): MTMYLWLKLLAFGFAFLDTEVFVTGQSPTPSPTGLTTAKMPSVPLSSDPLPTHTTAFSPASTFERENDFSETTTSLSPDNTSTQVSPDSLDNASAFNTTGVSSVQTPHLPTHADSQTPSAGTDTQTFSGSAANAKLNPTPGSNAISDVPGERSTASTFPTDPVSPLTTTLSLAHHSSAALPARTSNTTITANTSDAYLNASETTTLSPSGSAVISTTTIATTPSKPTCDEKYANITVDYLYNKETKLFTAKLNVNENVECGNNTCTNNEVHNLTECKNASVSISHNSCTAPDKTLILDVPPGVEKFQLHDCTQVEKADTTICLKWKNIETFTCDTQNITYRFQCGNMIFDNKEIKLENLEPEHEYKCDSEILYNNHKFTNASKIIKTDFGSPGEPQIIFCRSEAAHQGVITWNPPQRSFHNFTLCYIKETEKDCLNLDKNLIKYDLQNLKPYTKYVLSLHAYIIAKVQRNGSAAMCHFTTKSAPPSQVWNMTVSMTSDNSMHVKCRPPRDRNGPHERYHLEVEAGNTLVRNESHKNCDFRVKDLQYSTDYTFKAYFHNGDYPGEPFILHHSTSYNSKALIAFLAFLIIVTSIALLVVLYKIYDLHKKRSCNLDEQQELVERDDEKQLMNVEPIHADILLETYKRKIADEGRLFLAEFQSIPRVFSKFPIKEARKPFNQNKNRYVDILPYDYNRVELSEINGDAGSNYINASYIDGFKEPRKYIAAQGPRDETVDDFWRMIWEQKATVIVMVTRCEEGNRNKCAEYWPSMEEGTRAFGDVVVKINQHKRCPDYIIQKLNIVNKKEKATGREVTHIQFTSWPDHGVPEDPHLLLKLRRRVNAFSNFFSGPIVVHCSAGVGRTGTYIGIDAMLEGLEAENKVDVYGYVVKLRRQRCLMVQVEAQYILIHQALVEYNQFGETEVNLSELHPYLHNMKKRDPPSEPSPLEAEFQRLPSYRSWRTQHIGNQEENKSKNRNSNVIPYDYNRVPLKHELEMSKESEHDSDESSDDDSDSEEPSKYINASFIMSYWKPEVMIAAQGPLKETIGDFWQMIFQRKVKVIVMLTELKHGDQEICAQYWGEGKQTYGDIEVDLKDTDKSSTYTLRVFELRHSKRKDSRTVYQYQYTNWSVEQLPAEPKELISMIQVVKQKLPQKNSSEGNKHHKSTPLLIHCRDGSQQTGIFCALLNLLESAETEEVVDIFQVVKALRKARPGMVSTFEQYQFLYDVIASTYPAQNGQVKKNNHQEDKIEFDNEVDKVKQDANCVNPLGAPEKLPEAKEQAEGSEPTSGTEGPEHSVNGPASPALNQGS
Chain of human Phosphatase and Tensin Homolog (PTEN), PTEN (gene 5728) (P60484 whole entry, looked up): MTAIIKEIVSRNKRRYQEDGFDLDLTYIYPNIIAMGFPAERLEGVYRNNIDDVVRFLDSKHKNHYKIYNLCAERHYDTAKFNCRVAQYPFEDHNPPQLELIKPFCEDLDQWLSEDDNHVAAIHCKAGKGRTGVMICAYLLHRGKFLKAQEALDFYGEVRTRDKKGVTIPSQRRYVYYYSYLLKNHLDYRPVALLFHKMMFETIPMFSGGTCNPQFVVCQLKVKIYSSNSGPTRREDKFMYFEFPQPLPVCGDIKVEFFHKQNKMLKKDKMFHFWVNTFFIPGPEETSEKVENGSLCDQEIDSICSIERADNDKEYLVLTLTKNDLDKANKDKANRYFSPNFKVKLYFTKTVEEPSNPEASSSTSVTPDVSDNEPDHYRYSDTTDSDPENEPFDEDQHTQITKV
Chain of rat Acetylcholinesterase (AChE), Ache (gene 83817) (P37136 whole entry, looked up): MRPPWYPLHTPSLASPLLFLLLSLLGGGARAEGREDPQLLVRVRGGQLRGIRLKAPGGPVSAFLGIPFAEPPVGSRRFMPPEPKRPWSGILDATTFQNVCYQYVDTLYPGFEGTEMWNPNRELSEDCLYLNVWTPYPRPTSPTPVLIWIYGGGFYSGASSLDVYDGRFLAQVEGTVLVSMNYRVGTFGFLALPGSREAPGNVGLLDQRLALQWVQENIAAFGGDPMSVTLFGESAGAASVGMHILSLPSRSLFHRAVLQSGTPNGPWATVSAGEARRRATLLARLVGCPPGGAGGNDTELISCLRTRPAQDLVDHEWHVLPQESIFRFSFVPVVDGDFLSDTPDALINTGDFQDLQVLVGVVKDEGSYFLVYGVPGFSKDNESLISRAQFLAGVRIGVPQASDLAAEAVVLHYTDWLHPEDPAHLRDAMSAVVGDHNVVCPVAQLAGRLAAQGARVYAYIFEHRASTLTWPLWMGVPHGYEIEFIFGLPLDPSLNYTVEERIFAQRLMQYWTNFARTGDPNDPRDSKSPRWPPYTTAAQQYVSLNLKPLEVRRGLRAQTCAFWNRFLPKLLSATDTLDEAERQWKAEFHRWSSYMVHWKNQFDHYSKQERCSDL
Chain of Norway rat Vesicular Monoamine Transporter (VMAT2), neurotransmitter transporter, Slc18a2 (gene 25549) (Q01827 whole entry, looked up): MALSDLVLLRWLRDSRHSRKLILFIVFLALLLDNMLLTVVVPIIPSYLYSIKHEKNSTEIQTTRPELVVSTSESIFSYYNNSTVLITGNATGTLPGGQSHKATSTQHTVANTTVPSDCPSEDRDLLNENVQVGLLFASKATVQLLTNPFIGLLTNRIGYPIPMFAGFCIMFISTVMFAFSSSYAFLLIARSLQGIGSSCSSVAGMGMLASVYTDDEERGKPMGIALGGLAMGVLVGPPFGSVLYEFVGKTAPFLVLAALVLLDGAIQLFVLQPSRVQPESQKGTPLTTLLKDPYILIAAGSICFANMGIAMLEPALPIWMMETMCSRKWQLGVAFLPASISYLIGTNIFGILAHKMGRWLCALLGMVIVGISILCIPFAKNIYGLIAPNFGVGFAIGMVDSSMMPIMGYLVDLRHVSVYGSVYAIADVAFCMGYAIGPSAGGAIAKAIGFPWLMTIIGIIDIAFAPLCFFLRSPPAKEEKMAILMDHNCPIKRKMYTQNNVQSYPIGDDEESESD
Chain of rat Oxytocin Receptor (OXT), Oxtr (gene 25342) (P70536 whole entry, looked up): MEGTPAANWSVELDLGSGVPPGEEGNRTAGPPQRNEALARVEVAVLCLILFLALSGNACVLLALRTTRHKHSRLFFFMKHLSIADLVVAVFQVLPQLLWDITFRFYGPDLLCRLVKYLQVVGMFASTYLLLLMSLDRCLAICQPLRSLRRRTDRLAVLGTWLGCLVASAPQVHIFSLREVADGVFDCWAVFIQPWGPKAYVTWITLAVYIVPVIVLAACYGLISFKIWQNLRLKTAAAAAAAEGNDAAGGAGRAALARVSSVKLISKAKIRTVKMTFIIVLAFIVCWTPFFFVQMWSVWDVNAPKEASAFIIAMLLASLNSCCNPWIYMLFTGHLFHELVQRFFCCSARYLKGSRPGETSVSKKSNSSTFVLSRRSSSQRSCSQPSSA

## O[Si](c1ccccc1)(c1ccccc1)c1ccccc1
[1]
  outcome: inactive
[2]
  AC50: 10.6 µM (active)

## CCCCCCCCC(C)=O
[1]
  outcome: inactive
[2]
  outcome: inactive
[3]
  outcome: inactive

## O=C(O)Cc1ccccc1Nc1c(Cl)cccc1Cl
[1]
  outcome: inactive
[4]
  outcome: inactive

## O=C(O)C[C@H](O)C[C@H](O)/C=C/c1c(C2CC2)nc2ccccc2c1-c1ccc(F)cc1
[1]
  outcome: inactive
[2]
  AC50: 0.161 µM (active)

## Clc1ccc2c(Cl)ccnc2c1
[1]
  outcome: inactive
[5]
  AC50: 20.8 µM (active)

## OCCC(F)(F)C(F)(F)C(F)(F)C(F)(F)C(F)(F)C(F)(F)C(F)(F)C(F)(F)F
[1]
  outcome: inactive
[6]
  outcome: inactive
[7]
  outcome: inactive

## CCc1cccc(CC)c1
[1]
  outcome: inactive
[2]
  outcome: inactive

## Cn1c(=O)[nH]c2ncn(C)c2c1=O
[1]
  outcome: inactive
[5]
  AC50: 34.9 µM (active)

## C#CC(O)C(CC)CCCC (stereo unspecified)
[1]
  outcome: inactive
[8]
  outcome: inactive

## CCOc1ccc(NC(C)=O)cc1
[1]
  outcome: inactive
[5]
  AC50: 21 µM (active)

## CCCCCCc1ccc(O)cc1O
[1]
  outcome: inactive
[5]
  AC50: 16.5 µM (active)

## CCN(CC)c1ccc(C=O)c(O)c1
[1]
  outcome: inactive
[5]
  AC50: 17.5 µM (active)

## O=C(c1ccccc1)C1CCCCC1
[1]
  outcome: inactive
[4]
  outcome: inactive
[9]
  outcome: inactive

## CN(Cc1cnc2nc(N)nc(N)c2n1)c1ccc(C(=O)N[C@@H](CCC(=O)O)C(=O)O)cc1
[1]
  outcome: inactive
[10]
  outcome: inactive

## C=C(C)CCO
[1]
  outcome: inactive
[2]
  outcome: inactive

## CSc1ccc(O)cc1C
[1]
  outcome: inactive
[5]
  AC50: 15.7 µM (active)

## CCC(=O)OC/C=C(\C)CCC=C(C)C
[1]
  outcome: inactive
[5]
  outcome: inactive

## NCCOCCOCCN
[1]
  outcome: inactive
[11]
  outcome: inactive
[12]
  outcome: inactive

## O=C(Nc1ccc(Cl)cc1)Nc1ccc(Cl)c(Cl)c1
[1]
  outcome: inactive
[13]
  outcome: inactive

## COc1ccccc1C=O
[1]
  outcome: inactive
[2]
  outcome: inactive

## CCN(CCC#N)c1ccc(N=Nc2ccc([N+](=O)[O-])cc2)cc1
[1]
  outcome: inactive
[2]
  outcome: inactive
[3]
  outcome: inactive

## COCCC(=O)OC
[1]
  outcome: inactive
[5]
  outcome: inactive

## O=C(NS(=O)(=O)/C=C/c1cccs1)c1ccc(F)cc1Br
[1]
  outcome: inactive
[10]
  outcome: inactive
[9]
  outcome: inactive

## CCOC(=O)COc1cc(-n2ncc(C(F)(F)F)c(C)c2=O)c(F)cc1Cl
[1]
  outcome: inactive
[8]
  outcome: inactive
[14]
  outcome: inactive

## O=c1c(-c2ccc(O)cc2)coc2cc(O)ccc12
[1]
  outcome: inactive
[9]
  outcome: inactive
[15]
  outcome: inactive

## CCCCC(CC)C(=O)OCCOCCOCCOC(=O)C(CC)CCCC (stereo unspecified)
[1]
  outcome: inactive
[5]
  outcome: inactive

## CN(C[C@@H](CC[N+]12CCC(C3CCCCC3)(CC1)CC2)c1ccc(Cl)c(Cl)c1)C(=O)c1cc(C(F)(F)F)cc(C(F)(F)F)c1
[1]
  outcome: inactive
[2]
  AC50: 16.2 µM (active)
[4]
  outcome: inactive
[16]
  AC50: 36.8 µM (active)
[17]
  outcome: inactive
[12]
  AC50: 16.5 µM (active)

## CCCCCCCC(=O)OCC
[1]
  outcome: inactive
[5]
  AC50: 37.3 µM (active)

## CCOC(=O)CC(C)O (stereo unspecified)
[1]
  outcome: inactive
[5]
  outcome: inactive

## CN[C@H]1CC[C@@H](c2ccc(Cl)c(Cl)c2)c2ccc(S(N)(=O)=O)cc21
[1]
  outcome: inactive
[13]
  AC50: 25 µM (active)
[18]
  outcome: inactive

## CCC(=C(c1ccc(O)cc1)c1ccc(OCCN(C)C)cc1)c1ccccc1
[1]
  outcome: inactive
[18]
  outcome: inactive

## CC(C)=CCCC(C)O (stereo unspecified)
[1]
  outcome: inactive
[2]
  outcome: inactive

## CC1CCC(C(C)(C)O)CC1 (stereo unspecified)
[1]
  outcome: inactive
[2]
  AC50: 1.56 µM (active)

## CN(C)C(=O)Nc1ccc(Cl)c(Cl)c1
[1]
  outcome: inactive
[10]
  outcome: inactive
[5]
  AC50: 13.6 µM (active)

## Clc1cccc(Cl)n1
[1]
  outcome: inactive
[5]
  outcome: inactive

## O=C1c2ccc(O)c(O)c2C(=O)c2c(O)ccc(O)c21
[1]
  outcome: inactive
[5]
  outcome: inactive
